Compounds without any hit were thinned out: in the full panel of roughly 83,000, 20% have a hit.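 Percent growth is the endpoint: 0 to 100 indicates growth inhibition (40 means 60% inhibition), 0 means no net growth, and negative values indicate cell death.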 Calls of active or inactive are those of the source. How the source made its calls: active means growth percent below 10; inactive means the rest.
Columns and labels:
Test in all cases: NCI-60 one-dose screen, 48 h (100 = growth as untreated, 0 = no growth, -100 = all killed)
Conditions in all cases: 10 µM unless noted
[1] = system: HCT-15 colon
[2] = system: HT29 colon
[3] = system: SNB-75 CNS
[4] = system: SNB-19 CNS
[5] = system: U251 CNS
[6] = system: PC-3 prostate
[7] = system: SK-MEL-5 melanoma
[8] = system: UACC-62 melanoma
[9] = system: SK-MEL-28 melanoma
[10] = system: SK-MEL-2 melanoma
[11] = system: EKVX NSCLC
[12] = system: SN12C renal
[13] = system: UO-31 renal
[14] = system: TK-10 renal
[15] = system: ACHN renal
[16] = system: CAKI-1 renal
[17] = system: A498 renal
[18] = system: CCRF-CEM leukemia
[19] = system: MOLT-4 leukemia

Measured: growth

N#Cc1c(-c2ccc(Br)cc2)nc2n[nH]c(-c3ccc(Br)cc3)c2c1-c1ccc(F)cc1
inactive: [1] 98.6% | [2] 87.9% | [3] 94.5% | [4] 102% | [5] 96.7% | [6] 89% | [7] 95.1% | [8] 87% | [9] 102% | [10] 109% | [11] 70.7% | [12] 85.2% | [13] 65.3% | [14] 135% | [15] 91.2% | [16] 70.1% | [17] 163% | [18] 102% | [19] 74.9%

CC(=O)Nc1cccc(Nc2nc(N[C@H]3CCCc4ccccc43)c3ccccc3n2)c1
inactive: [1] 97.5% | [2] 104% | [3] 90.6% | [4] 96.9% | [5] 105% | [6] 115% | [7] 105% | [8] 92% | [9] 104% | [10] 123% | [11] 98.7% | [12] 103% | [13] 91.8% | [14] 99.1% | [15] 102% | [16] 89.5% | [17] 105% | [18] 103% | [19] 100%

COc1cc2oc(-c3cccc(C(=O)Nc4ccc(Cl)cc4)c3)cc(=O)c2c(OCCNC(=O)[C@H](CCC(=O)OC(C)(C)C)NC(=O)OC(C)(C)C)c1OC
inactive: [1] 100% | [2] 108% | [3] 74.2% | [4] 94.8% | [5] 96.8% | [6] 83.5% | [7] 89.3% | [8] 82% | [9] 99.2% | [10] 106% | [11] 90.7% | [12] 91.9% | [13] 74.4% | [14] 109% | [15] 93.7% | [16] 69.4% | [17] 113% | [18] 95.3% | [19] 71.6%

C=CC[N+](C)(C)CCn1c2ccccc2c2nc3cc(C)c(C)cc3nc21
inactive: [1] 106% | [2] 105% | [3] 88.5% | [4] 19.2% | [5] 72.9% | [6] 97.4% | [7] 63.7% | [8] 97.1% | [9] 79.6% | [10] 112% | [11] 89.7% | [12] 14.2% | [13] 71% | [14] 106% | [15] 107% | [16] 90% | [17] 115% | [18] 102% | [19] 116%

NS(=O)(=O)c1ccc(-n2cc(-c3cccc(NC(=O)c4cc(C(F)(F)F)cc(C(F)(F)F)c4)c3)nn2)cc1
inactive: [1] 85.7% | [2] 46.6% | [3] 37.5% | [4] 25% | [5] 11.7% | [6] 52% | [7] 90.5% | [8] 73.8% | [9] 81.5% | [10] 81.8% | [11] 63.8% | [12] 74.7% | [13] 102% | [14] 72.9% | [15] 66.1% | [16] 75.3% | [17] 152% | [18] 75.4% | [19] 75.1%

COc1cc(/C=C/C(=O)c2ccccc2)ccc1Oc1nc(Nc2ccc(F)cc2)nc(N(C)C)n1
inactive: [2] 14.5% | [3] 39.9% | [6] 30.2% | [7] 18.9% | [8] 14.8% | [9] 18% | [11] 38.6% | [13] 27.3% | [14] 89.8% | [16] 37.5% | [17] 48.8%
active: [1] -0.132% | [4] 3.33% | [5] 5.24% | [10] -38% | [12] -5.73% | [15] -4.12% | [18] 9.17% | [19] 7.1%

COc1cc(CNC(=O)/C=C/c2ccc3c(c2)OCO3)ccc1OCc1cn(-c2cccc(C(F)(F)F)c2)nn1
inactive: [1] 38.2% | [2] 17.6% | [3] 41.1% | [4] 33.1% | [7] 33.2% | [10] 54% | [12] 21.4% | [14] 19.9% | [17] 57.7% | [18] 52.2% | [19] 48.8%
active: [5] -32.9% | [6] 0.703% | [8] -29.2% | [9] 5.76% | [11] 6.68% | [13] -4.4% | [15] 0.888% | [16] 6.02%

Cc1cc2nc3c4ccccc4n(CCCN(C)C)c3nc2cc1C
active: [1] -10.1% | [2] -3.59% | [3] -97.8% | [4] -8.61% | [5] 1.33% | [6] -32% | [7] -94.4% | [8] -90.4% | [9] -71.1% | [10] -90.1% | [11] -41.8% | [12] -27.6% | [13] 2.63% | [14] 8.05% | [15] 4.95% | [16] 3.24% | [17] -39.6% | [18] 0.177% | [19] 2.75%

COc1cc(-c2ccc(/C=N/NC(=O)c3[nH]c4ccc(Br)cc4c3-c3ccccc3)o2)cc(OC)c1OC
inactive: [1] 69.2% | [2] 96.4% | [3] 74.4% | [4] 52.4% | [5] 40.6% | [6] 68.8% | [7] 92.2% | [8] 77.2% | [9] 86.8% | [10] 107% | [11] 65.7% | [12] 96.3% | [13] 102% | [14] 112% | [15] 76% | [16] 74.5% | [17] 134% | [18] 69.5% | [19] 77.3%

COc1ccc2oc3c4[nH]c5ccccc5c4c4c(c3c2c1)C(=O)N(C(=O)OC(C)(C)C)C4=O
inactive: [4] 11.8%
active: [1] -23.2% | [2] -32% | [3] -3.78% | [5] 4.43% | [6] -12.9% | [7] -99.3% | [8] -77.3% | [9] -45.5% | [10] -46.8% | [11] -18.9% | [12] -19.3% | [13] -12.8% | [14] -11% | [15] -22.3% | [16] -15.3% | [17] -10.9% | [18] 6.52% | [19] -28.4%

O=c1c2ccccc2nc(-c2ccccc2)n1/N=C/c1ccc2ccccc2c1
inactive: [1] 13.1% | [2] 19.9% | [3] 65.8% | [4] 56.8% | [5] 31.2% | [6] 53.4% | [7] 38.5% | [8] 35.8% | [9] 61.7% | [10] 116% | [11] 80.3% | [12] 52.5% | [13] 58.5% | [14] 72.9% | [15] 42.5% | [16] 48.5% | [17] 94.6% | [18] 51.9% | [19] 19.5%

COc1cc(-c2nc3cc(Cl)c(Cl)cc3[nH]2)ccc1OCc1nnc(-c2cccs2)o1
inactive: [1] 25.8% | [2] 58.2% | [3] 114% | [4] 65.8% | [5] 71.1% | [6] 50% | [7] 44.6% | [8] 21.3% | [9] 31.4% | [10] 65.7% | [11] 91.3% | [12] 33.7% | [13] 62.5% | [14] 125% | [15] 36% | [16] 67.7% | [17] 121% | [18] 91.8% | [19] 62.8%

CC(=O)Oc1ccccc1C(=O)[Se]CC(=O)Nc1cccc(C(F)(F)F)c1
inactive: [6] 24.9% | [18] 24.6% | [19] 11.7%
active: [1] -79.8% | [2] -38.7% | [3] -39.2% | [4] -78.5% | [5] -48.3% | [7] -86.4% | [8] -56.7% | [9] -58.8% | [10] -21% | [11] -96.7% | [12] -80.3% | [13] -85% | [14] -83.8% | [15] -34.8% | [16] -74.4% | [17] -61%

O=C(/C=C/c1ccc(O)c(O)c1)NC1CCOC1O (centres undefined)
inactive: [1] 94.6% | [2] 113% | [3] 91.6% | [4] 98.8% | [5] 95.4% | [6] 95.4% | [7] 103% | [8] 104% | [9] 107% | [10] 113% | [11] 97.1% | [12] 96.4% | [13] 80.4% | [14] 109% | [15] 104% | [16] 92.9% | [17] 109% | [18] 96.4% | [19] 96.3%

Cn1nc(C(F)(F)F)cc1-c1cc(Cl)c(COc2ccc(Cl)cc2)c(-c2ccc(Cl)c(C(F)(F)F)c2)c1O
active: [1] -39.5% | [2] 6.65% | [3] -22.5% | [4] -11.5% | [5] -24.8% | [6] -12.3% | [7] -74.4% | [8] -86.1% | [9] -48.8% | [10] -81.6% | [11] -2.8% | [12] -51.4% | [13] -48.4% | [14] 3.16% | [15] -5.03% | [16] -15.9% | [17] -11.9% | [18] -34.3% | [19] -23.1%

Cc1ccc(NCC(=O)Cn2cc(COc3ccc(C=Nc4cnc5ccccc5c4)cc3)nn2)cc1
inactive: [1] 112% | [2] 116% | [3] 111% | [4] 97.9% | [5] 101% | [6] 106% | [7] 102% | [8] 97.8% | [9] 112% | [10] 136% | [11] 106% | [12] 99.9% | [13] 90.1% | [14] 109% | [15] 107% | [16] 97% | [17] 124% | [18] 102% | [19] 108%

Source: PubChem BioAssay (NCI)
